# According to PubChem BioAssay (Tox21):
# Values without a mark were called inactive. Records with an inconclusive call do not appear. A call without a number means that no potency is given here. Activity calls are given as the source filed them. Unless noted, calls follow the shape of the dose curve; as a rule, active = well fitted curve in the direction sought with a large enough effect in the repeat runs; inconclusive = weak or mixed curves; inactive = no such curve, though single readings can be large; an effect the other way counts as inactive or inconclusive.
# Assays:
# [1] = target: Luciferin 4-monooxygenase (Photinus pyralis) (UniProt P08659); test: qHTS assay to identify small molecule inhibitors of firefly luciferase (AID 1224835); also: nearly all actives have a fitted effect of over 25% in size; also: potency is read from the fitted curve at half-maximal effect
# Chain of Luciferin 4-monooxygenase (Photinus pyralis) (P08659 whole entry, looked up): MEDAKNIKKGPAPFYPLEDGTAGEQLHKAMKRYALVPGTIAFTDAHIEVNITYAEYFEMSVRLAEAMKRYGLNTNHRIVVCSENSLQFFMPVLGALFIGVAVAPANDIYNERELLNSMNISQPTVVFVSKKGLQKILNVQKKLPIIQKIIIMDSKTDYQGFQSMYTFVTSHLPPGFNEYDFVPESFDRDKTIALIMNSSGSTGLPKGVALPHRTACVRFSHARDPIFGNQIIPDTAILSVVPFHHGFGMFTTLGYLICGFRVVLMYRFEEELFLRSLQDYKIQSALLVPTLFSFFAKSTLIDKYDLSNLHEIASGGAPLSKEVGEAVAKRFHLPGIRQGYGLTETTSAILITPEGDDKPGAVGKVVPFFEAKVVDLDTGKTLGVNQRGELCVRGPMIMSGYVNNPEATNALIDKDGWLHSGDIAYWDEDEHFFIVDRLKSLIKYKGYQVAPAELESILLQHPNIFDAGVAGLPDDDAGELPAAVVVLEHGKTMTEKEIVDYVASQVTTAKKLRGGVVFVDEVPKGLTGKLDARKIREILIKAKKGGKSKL
# Method in brief: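 Inhibition of purified Photinus luciferase is measured by luminescence. Substrate levels (D-luciferin, ATP) sit at their KM values. Each compound is tested in a concentration series.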
# [2] = qHTS assay to identify small molecule agonists of the constitutive androstane receptor (CAR) signaling pathway - cell viability counter screen (AID 1224836); also: nearly all actives have a fitted effect of over 45% in size; also: potency is read from the fitted curve at half-maximal effect
# Method in brief: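 HepG2 cells stably carrying hCAR and a CYP2B6-2.2kb reporter; 15-concentration compounds plus PK11195 (final 0.75 uM), 23 hr at 37 C/5% CO2. Viability read by CellTiter-Fluor fluorescence.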
# [3] = qHTS assay to identify small molecule antagonists of the constitutive androstane receptor (CAR) signaling pathway - cell viability counter screen (AID 1224837); also: nearly all actives have a fitted effect of over 45% in size; also: potency is read from the fitted curve at half-maximal effect
# Method in brief: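 Fluorescence from CellTiter-Fluor served as the viability signal. Human hepatoma HepG2 cells stably bearing hCAR and CYP2B6-2.2kb received compound plus CITCO (50 nM final) for 23 hr.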
# [4] = target: Nuclear receptor subfamily 1 group I member 3 (Homo sapiens) (UniProt Q14994); test: qHTS assay to identify small molecule antagonists of the constitutive androstane receptor (CAR) signaling pathway (AID 1224838);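 also: HepG2 cells stably expressing hCAR with CYP2B6 luciferase reporter stimulated by CITCO; nearly all actives have a fitted effect of over 40% in size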; also: potency is read from the fitted curve at half-maximal effect
# Chain of Nuclear receptor subfamily 1 group I member 3 (Homo sapiens) (Q14994 whole entry, looked up): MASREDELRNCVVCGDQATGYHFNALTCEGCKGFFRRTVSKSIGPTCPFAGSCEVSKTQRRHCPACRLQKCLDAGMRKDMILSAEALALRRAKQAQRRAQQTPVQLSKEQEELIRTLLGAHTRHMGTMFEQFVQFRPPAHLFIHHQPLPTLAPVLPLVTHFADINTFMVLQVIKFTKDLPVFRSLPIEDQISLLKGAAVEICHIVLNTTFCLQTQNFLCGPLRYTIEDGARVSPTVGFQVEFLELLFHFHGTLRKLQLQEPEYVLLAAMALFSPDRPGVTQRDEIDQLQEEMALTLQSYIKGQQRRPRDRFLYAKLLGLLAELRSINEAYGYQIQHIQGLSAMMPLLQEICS
# Method in brief: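 Quantitative HTS in double-stable HepG2-CYP2B6-hCAR cells. After 4 h plating, cells get compound (15 concentrations) and CITCO at 50 nM final, incubate 24 h at 37 C, then ONE-Glo luminescence is read.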
# [5] = target: Nuclear receptor subfamily 1 group I member 3 (Homo sapiens) (UniProt Q14994); test: qHTS assay to identify small molecule agonists of the constitutive androstane receptor (CAR) signaling pathway (AID 1224839);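 also: HepG2 cells stably carrying human CAR and a CYP2B6 luciferase reporter; nearly all actives have a fitted effect of over 15% in size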
# Method in brief: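 HepG2 cells stably co-transfected with hCAR and a CYP2B6-2.2kb luciferase reporter; compounds at 15 concentrations with 0.75 uM PK11195 present. After 24 hr at 37 C, luciferase read by ONE-Glo luminescence.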
# [6] = qHTS assay to identify small molecule antagonists of the estrogen related receptor signaling pathway with the pleiotropic PPARgamma coactivator (PGC) from Tox21 10K library - cell viability counter screen (AID 1224840; active = well fitted cell-killing curve with a large enough effect in the repeat runs, not every such curve was filed as active; also: nearly all actives have a fitted effect of over 40% in size)
# Method in brief: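 Compounds in DMSO, alongside positive and negative controls, were pinned onto PGC/ERR cells (2,000 per well). Exposure lasted 17.5 hours at 37 C, followed by a 30-minute CellTiter-Fluor incubation and fluorescence reading.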
# [7] = qHTS assay to identify small molecule agonists of the hypoxia (HIF-1) signaling pathway - cell viability counter screen (AID 1224844; calls by dose curve; also: nearly all actives have a fitted effect of over 50% in size; also: potency is read from the fitted curve at half-maximal effect)
# Method in brief: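 Luminescent ATP content (CellTiter-Glo, 30 min, room temperature) served as the viability measure in HRE-bla ME-180 cells exposed to compounds for 17 hrs in low-serum medium (0.5% dialyzed FBS).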
# [8] = qHTS assay to identify small molecule agonists of H2AX (AID 1224845; active = well fitted activation curve with a large enough effect in the signal ratio in the repeat runs, not every such curve was filed as active; the % refers to the signal ratio)
# Method in brief: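 Phospho-H2AX Ser139 measured by HTRF (ex 320 nm; em 665 and 620 nm) after 24 hr antibody incubation. Compounds, 15 concentrations, 0.76% DMSO, were applied to CHO-K1 cells for 3hr at 37C before lysis.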
# [9] = qHTS assay to identify small molecule agonists of the hypoxia (HIF-1) signaling pathway (AID 1224846; active = well fitted activation curve with a large enough effect in the signal ratio in the repeat runs, not every such curve was filed as active; the % refers to the signal ratio)
# Method in brief: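 Measured by blue/green FRET after loading CCF4-AM: beta-lactamase expressed from a hypoxia response element in ME-180 cells. Test agents were delivered in DMSO and left 17 hrs; cells had been plated 5 hrs earlier in low-serum (0.5% dialyzed FBS) medium.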
# [10] = qHTS assay to identify small molecule agonists of H2AX - cell viability counter screen (AID 1224847; calls by dose curve; also: nearly all actives have a fitted effect of over 30% in size; also: potency is read from the fitted curve at half-maximal effect;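 as to activity change, negative = cytotoxicity: wild-type CHO-K1 cells; top concentration of the series differs between compounds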)
# Method in brief: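 CHO-K1 cells plated overnight at 37C, then exposed 3 h at 37C to compounds at 15 concentrations (0.76% DMSO final). Viability by CellTiter-Glo luminescence after 30 min at room temperature.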
# [11] = qHTS RealTime-Glo MT Cell Viability Assay in HepG2 cells - 24 hour (AID 1224867); also: nearly all actives have a fitted effect of over 50% in size; also: potency is read from the fitted curve at half-maximal effect
# Method in brief: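 Cell number in HepG2 cultures estimated from NanoLuc luminescence generated by metabolic reduction of a prosubstrate by living cells. The homogeneous, nonlytic format allowed repeated reads at 0, 8, 16, 24, 32 and 40 h of compound exposure.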
# [12] = qHTS RealTime-Glo MT Cell Viability Assay in HEK293 cells - 32 hour (AID 1224868); also: nearly all actives have a fitted effect of over 50% in size; also: potency is read from the fitted curve at half-maximal effect; as to activity change, negative = cytotoxic: top concentration of the series differs between compounds
# Method in brief: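 Homogeneous bioluminescent viability format in HEK293 cells (600 cells/well). Following 5 h at 37 C/5% CO2, 23 nL compound was pintooled; the signal was measured repeatedly during 40 h incubation.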
# [13] = A CellTox Green Cytotoxicity Assay to monitor cytotoxicity in HEK293 cells - 0 hour (AID 1224869); also: nearly all actives have a fitted effect of over 50% in size
# Method in brief: (§1)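 Each value comes from one timepoint of a single continuous run in which HEK293 cells with CellTox Green were exposed to compound for up to 40 h at 37 C, dye fluorescence rising with cell death.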
# [14] = qHTS RealTime-Glo MT Cell Viability Assay in HepG2 cells - 40 hour (AID 1224870); also: nearly all actives have a fitted effect of over 50% in size; also: potency is read from the fitted curve at half-maximal effect
# Method in brief: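 Real-time viability: cells seeded at 600 per well together with NanoLuc and cell-permeant prosubstrate, compounds added after 5 h incubation. Luminescence tracked at 0, 8, 16, 24, 32 and 40 h of exposure.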
# [15] = A CellTox Green Cytotoxicity Assay to monitor cytotoxicity in HEK293 cells - 40 hour (AID 1224871); also: nearly all actives have a fitted effect of over 45% in size
# Method in brief: as §1
# [16] = target: Thyrotropin receptor (Homo sapiens) (UniProt P16473); test: qHTS assay to identify small molecule agonists of the thyroid stimulating hormone receptor (TSHR) signaling pathway (AID 1224843; calls by dose curve; also: nearly all actives have a fitted effect of over 45% in size)
# Chain of Thyrotropin receptor (Homo sapiens) (P16473 whole entry, looked up): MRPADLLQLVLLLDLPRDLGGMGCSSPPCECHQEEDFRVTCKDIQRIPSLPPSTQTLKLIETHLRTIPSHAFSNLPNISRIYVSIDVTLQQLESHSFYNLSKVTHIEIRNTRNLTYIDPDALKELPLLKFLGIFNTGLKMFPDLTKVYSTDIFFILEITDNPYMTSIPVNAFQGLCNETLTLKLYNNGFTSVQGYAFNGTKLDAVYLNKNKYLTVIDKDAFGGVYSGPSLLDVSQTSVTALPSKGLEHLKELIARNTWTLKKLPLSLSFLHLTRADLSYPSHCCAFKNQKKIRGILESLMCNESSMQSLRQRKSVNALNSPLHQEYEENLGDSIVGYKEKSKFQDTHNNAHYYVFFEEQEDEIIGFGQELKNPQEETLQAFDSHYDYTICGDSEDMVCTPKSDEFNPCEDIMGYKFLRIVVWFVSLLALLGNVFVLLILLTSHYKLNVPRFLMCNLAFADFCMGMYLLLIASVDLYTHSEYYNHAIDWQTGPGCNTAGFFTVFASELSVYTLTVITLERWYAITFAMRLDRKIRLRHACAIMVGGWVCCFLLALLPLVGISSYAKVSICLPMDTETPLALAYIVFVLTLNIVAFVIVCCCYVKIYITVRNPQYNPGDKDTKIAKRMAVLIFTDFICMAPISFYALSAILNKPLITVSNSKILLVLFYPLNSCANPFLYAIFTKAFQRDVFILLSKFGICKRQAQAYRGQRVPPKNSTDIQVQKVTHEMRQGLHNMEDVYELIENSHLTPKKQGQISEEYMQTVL
# Method in brief: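 Screening of the Tox21 10K collection used HEK293 cells engineered with TSHR at 800 cells per well. After a 30-min room-temperature compound exposure, HTRF cAMP reagents were added and fluorescence recorded 1 h later.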
# [17] = qHTS assay to identify small molecule antagonists of the estrogen related receptor signaling pathway with the pleiotropic PPARgamma coactivator (PGC) from Tox21 10K library (AID 1224841; call rule not given here; also: potency is read from the fitted curve at half-maximal effect)
# Method in brief: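 Compound exposure ran 18 hours at 37 C in PGC/ERR cells (2,000/well) that had first rested 6 hours in a 37 C/5% CO2 incubator. Luciferase activity was then detected with One-Glo after a 30-minute room-temperature step.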
# [18] = qHTS assay to identify small molecule antagonists of the estrogen related receptor (ERR) signaling pathway from Tox21 library (AID 1224848); also: nearly all actives have a fitted effect of over 50% in size; also: potency is read from the fitted curve at half-maximal effect
# Method in brief: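 Antagonist-mode screen of the Tox21 10K library in an NTP-provided ERR reporter cell line; 18 h compound exposure at 37 C, luminescence measured with ONE-Glo.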
# [19] = qHTS assay to identify small molecule agonists of the estrogen related receptor (ERR) signaling pathway from Tox21 library (AID 1224849; calls by dose curve; also: nearly all actives have a fitted effect of over 15% in size); settings: ERR reporter cell line, ONE-Glo luciferase, 18 h; at 92.4 µM (top of the series)
# Method in brief: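 We plated ERR reporter cells, waited 6 h, added compounds in DMSO by pin tool and incubated them 18 h at 37 C. ONE-Glo was then added and luminescence read after 30 min.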
smiles,measurement,setting,value
C[C@@H](O)[C@H](N)C(=O)O,"activity change, negative = inhibition",[1],1.37% [at 23.6 µM]
same,"viability change, negative = cytotoxic",[2],-1.25% [at 19 µM]
same,"activity change, negative = cytotoxicity",[3],9.9% [at 19 µM]
same,"activity, negative = inhibition",[4],17.3% [at 19 µM]
same,activation,[5],-3.11% [at 19 µM]
same,"viability change, negative = cytotoxic",[6],0.388% [at 19 µM]
same,"activity change, negative = cytotoxicity",[7],-2.15% [at 15.8 µM]
same,activation (H2AX phosphorylation),[8],0.0265% [at 31.6 µM]
same,activation,[9],-0.487% [at 15.8 µM]
same,"activity change, negative = cytotoxicity",[10],-4.33% [at 31.6 µM]
same,"activity change, negative = cytotoxicity",[11],0.0975% [at 15.8 µM]
same,"activity change, negative = cytotoxic",[12],0.135% [at 15.8 µM]
same,cytotoxicity,[13],-4.33% [at 15.8 µM]
same,"activity change, negative = cytotoxic",[14],-3.3% [at 15.8 µM]
same,cytotoxicity increase,[15],-7.08% [at 15.8 µM]
C=CC(=O)OCCOC(=O)C=C,Potency,[1],inactive
same,Potency,[2],inactive
same,Potency,[3],inactive
same,Potency,[4],inactive
same,Potency,[5],inactive
same,Potency,[6],inactive
same,Potency,[16],inactive
same,Potency,[7],24.5 µM (active)
same,Potency,[10],inactive
same,Potency,[11],inactive
same,Potency,[12],43.6 µM (active)
same,Potency,[13],inactive
same,Potency,[14],inactive
CC(C)(C)c1csc(-c2cc3cc(OCc4ccccc4CC(=O)O)ccc3o2)n1,Potency,[1],5.03 µM (active)
same,Potency,[2],inactive
same,Potency,[3],inactive
same,Potency,[4],inactive
same,Potency,[6],inactive
same,Potency,[16],inactive
same,Potency,[10],113 µM (active)
same,Potency,[11],inactive
same,Potency,[12],38.9 µM (active)
same,Potency,[13],inactive
same,Potency,[14],inactive
CCCCCCCCCCC[C@@H](C[C@@H]1OC(=O)[C@H]1CCCCCC)OC(=O)[C@H](CC(C)C)NC=O,Potency,[1],inactive
same,Potency,[2],inactive
same,Potency,[3],inactive
same,Potency,[4],inactive
same,Potency,[5],inactive
same,Potency,[6],inactive
same,Potency,[16],inactive
same,Potency,[7],inactive
same,Potency,[9],inactive
same,Potency,[11],inactive
same,Potency,[12],9.52 µM (active)
same,Potency,[14],inactive
CC(C)CCOC(=O)/C=C/c1ccccc1,Potency,[1],8 µM (active)
same,Potency,[2],inactive
same,Potency,[3],inactive
same,Potency,[4],inactive
same,Potency,[6],inactive
same,Potency,[16],inactive
same,Potency,[7],inactive
same,Potency,[9],inactive
same,Potency,[10],inactive
same,Potency,[11],inactive
same,Potency,[12],inactive
same,Potency,[13],inactive
same,Potency,[14],inactive
same,Potency,[15],inactive
O=C(c1ccc(O)c(O)c1)c1ccc(O)cc1O,Potency,[1],70.9 µM (active)
same,Potency,[2],inactive
same,Potency,[3],inactive
same,Potency,[4],inactive
same,Potency,[5],inactive
same,Potency,[17],68.5 µM (active)
same,Potency,[16],inactive
same,Potency,[7],inactive
same,Potency,[18],54.4 µM (active)
same,"activity change, positive = activation",[19],-38%
same,Potency,[11],inactive
same,Potency,[12],27.5 µM (active)
same,Potency,[13],inactive
same,Potency,[14],inactive
CCCCNS(=O)(=O)c1ccc(C)cc1,Potency,[1],inactive
same,Potency,[2],inactive
same,Potency,[3],inactive
same,Potency,[4],inactive
same,Potency,[6],inactive
same,Potency,[7],inactive
same,Potency,[8],inactive
same,Potency,[9],inactive
same,Potency,[10],inactive
same,Potency,[11],inactive
same,Potency,[13],inactive
same,Potency,[14],inactive
same,Potency,[15],inactive
CC(C)(C)c1ccc(C(O)CCCN2CCC(C(O)(c3ccccc3)c3ccccc3)CC2)cc1 (configuration not stated),Potency,[1],inactive
same,Potency,[2],23.7 µM (active)
same,Potency,[3],26.6 µM (active)
same,Potency,[4],26.6 µM (active)
same,Potency,[5],inactive
same,Potency,[7],21.3 µM (active)
same,Potency,[11],6.01 µM (active)
same,Potency,[12],4.77 µM (active)
same,Potency,[13],inactive
same,Potency,[14],4.77 µM (active)
Nc1cc(Cl)c(O)c(Cl)c1,Potency,[1],inactive
same,Potency,[2],inactive
same,Potency,[3],inactive
same,Potency,[4],inactive
same,Potency,[6],inactive
same,Potency,[17],inactive
same,Potency,[9],inactive
same,Potency,[18],inactive
same,"activity change, positive = activation",[19],-4.45%
same,Potency,[11],inactive
same,Potency,[13],inactive
same,Potency,[14],inactive
ClCCl,Potency,[1],inactive
same,Potency,[2],inactive
same,Potency,[3],inactive
same,Potency,[4],inactive
same,Potency,[5],inactive
same,Potency,[6],inactive
same,Potency,[7],inactive
same,Potency,[8],inactive
same,Potency,[9],inactive
same,Potency,[10],inactive
same,Potency,[11],inactive
same,Potency,[14],inactive
same,Potency,[15],inactive
